Results as given in PubChem BioAssay AID588726 (The Scripps Research Institute Molecular Screening Center, 2011).
Screen size: about 360,000 compounds; about 8,200 (2.3%) were called active. This is one part of a sample in which actives are shown more often than they occur. A number with no mark means an inactive call. No stated cut-off is given here; in the data, active means inhibition above about 27%; inactive means the rest.

Target: Fructose-bisphosphate aldolase (Mycobacterium tuberculosis (strain ATCC 25618 / H37Rv)) (UniProt P9WQA3)
Assay: Mtb FBA enzyme inhibitors, primary screen, biochemical, fluorescence, strain H37Rv (AID 588726);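 further: 0% = vehicle and 100% = reference inhibitor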
Conditions: purified M. tuberculosis FBA, fluorescence read-out, at 1 µM, active compounds read high

Sequence of Fructose-bisphosphate aldolase (Mycobacterium tuberculosis (strain ATCC 25618 / H37Rv)) (P9WQA3 whole entry, looked up): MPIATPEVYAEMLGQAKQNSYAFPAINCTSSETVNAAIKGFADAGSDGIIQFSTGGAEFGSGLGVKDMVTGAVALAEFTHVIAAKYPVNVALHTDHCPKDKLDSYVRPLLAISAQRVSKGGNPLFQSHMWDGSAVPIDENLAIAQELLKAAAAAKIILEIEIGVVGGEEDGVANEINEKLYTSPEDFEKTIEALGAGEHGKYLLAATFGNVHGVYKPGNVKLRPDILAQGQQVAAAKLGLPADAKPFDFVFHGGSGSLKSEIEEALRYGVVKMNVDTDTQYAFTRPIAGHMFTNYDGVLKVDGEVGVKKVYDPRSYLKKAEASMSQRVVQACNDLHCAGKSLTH

Row | Compound | inhibition
1 | COCCNC(=O)C1CCN(S(=O)(=O)c2ccc3c(c2)OCCO3)CC1 | -1.67%
2 | Cc1nc2ccc(C(=O)N3CCSCC3)cc2s1 | -8.83%
3 | Cc1cccc(C)c1N1C(=O)CN(Cc2ccccc2)C1=S | 3.51%
4 | CCCc1nc2oc3c(=O)[nH]cnc3c2c2c1COC(C)(C)C2 | 40.7% (active)
5 | CCCc1cc(=O)[nH]c(SCC(=O)Nc2ccc(S(=O)(=O)N3CCCC3)cc2)n1 | 1.25%
6 | O=C(CSc1ncnc2c1oc1ccccc12)NC1CCCC1 | -1.09%
7 | CCCCNc1c(-c2cccc(Sc3ccc(OC)cc3)c2)nc2ccccn12 | 40.1% (active)
8 | CCCCC(=O)Nc1ccc(C(=O)NCCCn2ccnc2)cc1 | -1.64%
9 | CCc1ccc(OCC(=O)OC(C)C(=O)NC2CC2)cc1 (stereo not given) | -0.68%
10 | O=C1N=C(N2CCOCC2)CS1 | -1.54%
11 | CSCCNC(=O)c1ccc2nc(Cc3ccccc3F)oc2c1 | 3.27%
12 | CCOC(=O)CSc1nc(N2CCOCC2)c2c(c1C#N)CC(C(C)C)OC2 (stereo not given) | 0.67%
13 | COc1ccc(-n2cc(CN(C)Cc3n[nH]c(=O)[nH]3)c(-c3cccc(F)c3)n2)cc1 | 33.1% (active)
14 | COCc1c(C(=O)OCc2c(C)noc2C)oc2ccccc12 | 5.69%
15 | Cc1ccccc1N1CC(c2nc3ccccc3[nH]2)CC1=O (stereo not given) | 0.05%
16 | CC(C)N1C(=S)SC(C)(C)C1n1oc(=O)n(-c2ccc(Cl)c(Cl)c2)c1=O (stereo not given) | 1.39%
17 | O=[N+]([O-])c1ccc2oc(-c3cccc(O)c3)nc2c1 | 0.6%
18 | CN1C[C@@H](CO)O[C@@H](n2cnc3c(N4CCN(CCO)CC4)ncnc32)C1 | -1.44%
19 | CCNc1nc(Oc2ccc(C(=O)OC)cc2)nc(N2CCOCC2)n1 | 0.39%
20 | CCCn1nc(NS(=O)(=O)c2ccc(F)cc2)c2cc3ccccc3nc21 | 1.96%

Row | Compound | inhibition
21 | Cc1ccc(CNC(=O)c2ccccc2CCc2ccccc2)cc1 | -1.34%
22 | Cc1cccn2c(=O)c3cc(C(=O)NC4CCCCC4)sc3nc12 | 9.42%
23 | Cc1cc(-c2ccccc2)n2nc(C)c(-c3ccccc3)c2n1 | 4.02%
24 | Cc1onc(-c2ccc(Cl)cc2)c1-c1ccnn1S(=O)(=O)c1ccc(Cl)cc1 | -3.96%
25 | COc1ccc2c(C)cc(SCC(=O)NCC3CCCO3)nc2c1 (stereo not given) | 4.79%
26 | COc1cccc(C2CC(c3ccccc3)=NN2S(=O)(=O)c2ccccc2)c1OC (stereo not given) | 0.19%
27 | O=C(CCN1CCCCC1)Nc1ccc(F)c(F)c1 | -0.67%
28 | CN(C(=O)CSc1nnc(-c2c[nH]c3ccccc23)o1)C1CCS(=O)(=O)C1 (stereo not given) | 0.37%
29 | CN(Cc1ccccc1)C(=O)C1CCCN(c2ncnc3c2nc2n3CCCCC2)C1 (stereo not given) | 0.44%
30 | COc1cc(C2C(C#N)=C(C)NC3=C2C(=O)CC(C)(C)C3)ccc1O (stereo not given) | 0.13%
31 | CC(C)Cn1c(N)c(C(=O)NCc2cccs2)c2nc3ccccc3nc21 | 48.5% (active)
32 | CCCCC(CC(C)O)c1n[nH]c(=S)n1-c1ccccc1 (stereo not given) | 2%
33 | Cc1ccc(-n2nc(-c3ccco3)cc2C(=O)NCc2cccnc2)cc1 | -1.53%
34 | O=C(c1cc(-c2ccco2)nc2ccccc12)N(Cc1nnc(-c2ccc(Cl)cc2)o1)C1CC1 | 46.8% (active)
35 | Cc1ccc(/C([O-])=C(/C(=S)NCc2ccco2)[n+]2ccccc2)cc1[N+](=O)[O-] | 1.54%
36 | O=C(CNC(=O)[C@@H]1Cc2ccccc2CN1)NC1CCCCC1 | 0.53%
37 | COc1ccc(OC)c(NC(=O)CN(Cc2ccc(Cl)cc2)S(C)(=O)=O)c1 | -0.32%
38 | CC1C(C)N(C(=O)CCl)c2ccccc2N1C(=O)CCl (stereo not given) | -0.21%
39 | CCn1ccnc1CN1CCCC(C(=O)c2ccc3c4c(cccc24)CC3)C1 (stereo not given) | 8.92%
40 | O=C(COc1ccc(Cl)cc1)NCc1nnc(SCC(=O)NCC2CCCO2)o1 (stereo not given) | 5.04%

Row | Compound | inhibition
41 | CN1C(=O)c2ccc(NC(=O)C3CCCCC3)cc2C1=O | 33.2% (active)
42 | CCN1CCN(C(=O)Cn2nc(C)n3c(cc4c(OC)cccc43)c2=O)CC1 | 195% (active)
43 | CCN(CC)S(=O)(=O)c1ccc(N2CC(C(=O)NCc3cccnc3)CC2=O)cc1 (stereo not given) | 1.11%
44 | COc1ccc2ccn(C)c2c1 | 0%
45 | Cc1cc(C)c2c(n1)sc1c(=O)n(-c3ccccc3)c(=O)[nH]c12 | 38.8% (active)
46 | O=S1(=O)CC/C(=N\Nc2ccc(F)cc2)c2ccsc21 | 0.47%
47 | CC(=O)N1CC[n+]2c(-c3ccc([N+](=O)[O-])cc3)csc21 | -3.76%
48 | O=C(Nc1ccc(F)cc1)c1cccnc1N1CCOCC1 | 1.16%
49 | CCOc1ccc(C(CC(=O)O)NC(=O)C23CC4CC(CC(C4)C2)C3)cc1OC (stereo not given) | -2.94%
50 | O=C(CCNC(=O)c1ccccc1)NN=Cc1ccc(Br)o1 | 0.48%
51 | COc1cc(C(F)(F)F)nc2c(Br)c(C(C)(C)C)nn12 | 36.7% (active)
52 | COc1cc(/C=C/C2=CC(C)(C)NC(=S)N2)cc(OC)c1OC | -5.13%
53 | Cc1c(NC(=O)C(C)OC(=O)c2ccccc2O)c(=O)n(-c2ccccc2)n1C (stereo not given) | -3.77%
54 | CCOC(=O)N1CCN(C(=O)c2cc3c(ccc4ccccc43)oc2=O)CC1 | 48.8% (active)
55 | COc1ccccc1N1N=C(c2cccs2)CC1c1ccccc1 (stereo not given) | 39.5% (active)
56 | CCN1CCCC1CNC(=O)c1ccc2c(c1)NC(=O)/C(=C\c1ccccc1F)S2 (stereo not given) | -6.09%
57 | CN(CCNC(=O)c1cc2c(-c3ccccc3F)nn(C)c2s1)C1CCCCC1 | 73.3% (active)
58 | Cc1ccc(S(=O)(=O)N2CCC(C(=O)OCC(=O)N3CC(=O)Nc4ccccc43)CC2)cc1 | -1.07%
59 | O=C(c1c(F)cccc1Cl)N1CCN(c2ccccn2)CC1 | 116% (active)
60 | CCCCCn1c(=O)c(C(=O)OCC)c(Cl)c2ccccc21 | 1.96%
